# Laboratory results as given in the supplement of paper PMC3334620.
# Over roughly 33,000 sequences, “E-score (-0.5 to 0.5)” has its median near -0.041; the highest 2% begin near 0.37. The list comes from a sample in which the highest values are over-represented; it also holds similar and randomly drawn sequences.
# Biological target: T1, Ecm22 (UniProt Q05958)
# T1 sequence: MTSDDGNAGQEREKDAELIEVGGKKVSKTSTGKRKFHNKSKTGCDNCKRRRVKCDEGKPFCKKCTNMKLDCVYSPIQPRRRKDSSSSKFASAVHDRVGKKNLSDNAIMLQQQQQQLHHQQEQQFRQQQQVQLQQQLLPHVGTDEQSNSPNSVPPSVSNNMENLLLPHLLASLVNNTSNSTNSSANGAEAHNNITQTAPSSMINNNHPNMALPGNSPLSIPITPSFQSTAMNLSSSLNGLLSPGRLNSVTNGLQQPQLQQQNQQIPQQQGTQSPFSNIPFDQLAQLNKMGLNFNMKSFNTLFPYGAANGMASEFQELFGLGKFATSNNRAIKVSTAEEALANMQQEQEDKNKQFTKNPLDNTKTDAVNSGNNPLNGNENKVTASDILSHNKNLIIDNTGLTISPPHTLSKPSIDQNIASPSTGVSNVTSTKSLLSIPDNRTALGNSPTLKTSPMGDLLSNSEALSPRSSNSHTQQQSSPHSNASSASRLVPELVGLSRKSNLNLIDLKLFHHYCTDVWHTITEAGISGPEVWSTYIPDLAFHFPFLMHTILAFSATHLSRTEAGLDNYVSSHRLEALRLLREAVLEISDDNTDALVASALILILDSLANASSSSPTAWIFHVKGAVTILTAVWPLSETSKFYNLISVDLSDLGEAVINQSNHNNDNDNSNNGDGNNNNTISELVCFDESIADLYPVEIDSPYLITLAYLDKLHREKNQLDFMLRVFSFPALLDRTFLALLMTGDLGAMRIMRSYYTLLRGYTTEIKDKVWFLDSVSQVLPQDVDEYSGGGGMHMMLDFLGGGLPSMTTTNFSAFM
# Experiment: PBM E-score (8-mer binding enrichment) (E-score (-0.5 to 0.5)); higher = stronger / more preferred TF binding
# Conditions: protein concentration: 200 nM; construct: GST-full length
# Method in brief: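 For each ungapped eight-base word taken together with its reverse complement, the Universal PBM Analysis Suite assigned an E-score. Binding data came from GST-tagged yeast transcription factors, applied at about 100-200 nM, on universal all-10-mer Agilent arrays made double-stranded by primer extension. Fluorescent anti-GST marked bound protein, and scans were normalised with masliner.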
row,Sequence,PBM E-score
1,CATACAAA,-0.0105
2,CCGTACCA,0.423
3,GTACGGGA,0.419
4,CGTTTCCC,0.261
5,AGTCTACC,-0.156
6,AGGTATTA,-0.0627
7,GGCGTAAA,0.159
8,GATCGTAC,0.454
9,CTGTTGCC,-0.265
10,ACACGGTA,0.108
11,CAACAACG,0.209
12,AATCTCGA,0.0888
13,GGTACAGA,-0.0866
14,GGCTGAAC,-0.0835
15,CCCGTAGG,-0.158
16,CAGGAGAC,0.0295
17,AGTATATG,-0.0215
18,CGTTCCTA,0.439
19,GCTCGTAA,0.451
20,AGCCCAGG,-0.341
21,CGTAATGC,0.162
22,GGAACGAC,0.491
23,AACCGTAT,0.341
24,CAATGACG,-0.147
25,GCGAAGCA,0.0616

row,Sequence,PBM E-score
1,CGGCGAAA,0.0597
2,CGCCGTTC,0.362
3,AACGAGGG,0.439
4,CATACAAG,-0.122
5,CTACGACA,0.347
6,ACGAGGAA,0.375
7,AACGATGA,0.386
8,CTAAGCGC,0.0189
9,CTTCGTAA,0.413
10,CATACGAG,0.481
11,GCATCCGC,-0.18
12,GCAGGACA,-0.0743
13,ACACGAGC,0.275
14,CTGAACTA,-0.092
15,ACGTTCCG,0.259
16,TACCGCAA,0.0649
17,CCGTATTA,0.316
18,AAATCCTG,0.015
19,ACCCTCGT,0.449
20,GGCGTTAA,-0.0419
21,ACGAGCCG,0.389
22,AGAGACGC,0.0019
23,AGCTCGTG,0.182
24,GACGAGCA,0.0907
25,CTATACTC,0.0609

row,Sequence,PBM E-score
1,CTGCGAGC,0.0428
2,ATGGGCCC,-0.157
3,CCGCATAA,0.119
4,ACAGAAGC,-0.0614
5,CGGCGCAG,-0.0964
6,AGTTCCTA,0.102
7,AAAGGAGT,-0.131
8,CCTCGGAC,0.246
9,CGTGCGTA,0.233
10,CGTATATA,0.444
11,CGTAAATA,0.377
12,GTTTCGGA,0.215
13,GGCACAAC,-0.169
14,TGCTAACA,-0.0691
15,ACGACCAG,0.319
16,AGGACGTG,-0.194
17,ATAAGCCC,-0.136
18,ACTATCCT,-0.133
19,ACGCTGGA,0.126
20,CACGACGA,0.108
21,GCCCTATA,-0.00087
22,CATGGCGC,-0.137
23,ACTTACGG,0.207
24,GAACCGTA,0.248
25,CCCGTAAA,0.32

row,Sequence,PBM E-score
1,CTTTACGA,0.464
2,GACGAACC,0.0132
3,ACTCGTTC,0.466
4,AGAACGAG,0.45
5,AGACGATG,0.00668
6,ACTCCGGC,0.0584
7,CAATCTAG,-0.0844
8,CCTATACA,-0.00901
9,AGACCCGC,-0.00174
10,TGCACAAA,-0.22
11,CCGGTCTA,-0.0788
12,CAGATGGA,0.0554
13,CTCGTAAA,0.475
14,CCTATACC,-0.0658
15,CCCGGTAC,0.078
16,ACTCAGTC,-0.147
17,CTACCAAG,-0.23
18,GCATGCCA,0.0106
19,ATCGTTAG,0.201
20,AGTACTAT,0.0505
21,TAATCGAA,0.134
22,CACGGTAC,0.113
23,GGTCGTTA,0.339
24,AAGGAGGC,-0.319
25,GAGTCGGA,0.0868

row,Sequence,PBM E-score
1,ACATACGA,0.466
2,TAGGGATA,-0.165
3,CTACGGGC,-0.0464
4,GAACTCCC,0.178
5,AATTCGTA,0.441
6,GACAGGCA,-0.0606
7,CGCGTTTC,0.0578
8,AGTACGTG,0.142
9,CACTATCA,-0.0654
10,ATTCGGAC,0.163
11,AACCGAGC,0.355
12,ATATAGGC,-0.00233
13,ACTAAACG,0.457
14,ACGAGGCT,0.382
15,AGGAACGC,0.208
16,CTTCGGCC,-0.151
17,AATACGGC,0.268
18,AGATCGTA,0.389
19,CGTTTATA,0.426
20,ACGACAAA,0.384
21,GTTGACCA,-0.16
22,AAGAACCC,-0.0304
23,ACGTAGCA,0.0433
24,GCTGGGGA,-0.211
25,ACGTCGTA,0.464

row,Sequence,PBM E-score
1,TCAACTGA,-0.205
2,CCGTTAAA,0.278
3,TCCGAAGA,0.0982
4,ACACGAAT,0.217
5,ATCTCGAG,-0.0735
6,GCGTGGGA,0.0285
7,CCGAGGTC,0.11
8,AAACGGCG,0.391
9,AACGAACC,0.408
10,ACGGTTAC,0.255
11,ATAAACGC,0.192
12,AGTACGCC,-0.0213
13,ACGAGCGC,0.327
14,CAAGGTGC,-0.235
15,TGAGTAAA,-0.13
16,GCAAATGA,0.0372
17,GACGTTCC,0.141
18,GACCAGGC,-0.228
19,CTCGTTTC,0.453
20,ACGGAACG,0.442
21,ACGGGGGA,0.16
22,CGCCCAGA,-0.104
23,ACGTACGG,0.362
24,AGAAGACA,0.011
25,GCGTTCCC,0.104

row,Sequence,PBM E-score
1,AAGGAACG,0.458
2,GTCCGTGA,0.0485
3,CCGTACTA,0.341
4,CTTTTCCA,-0.271
5,GGGGCTAC,-0.0133
6,ATTTATAA,0.0523
7,GGACGAGA,0.0358
8,CGTAAACC,0.366
9,CGTACGTA,0.367
10,CAAGGGAG,0.062
11,AGGTCAGA,-0.204
12,GACGTTCA,0.0272
13,CGTTACGC,0.256
14,AGCTGCGG,-0.00448
15,TCGTAAAA,0.476
16,CACGATCA,-0.00633
17,TCGTTCCA,0.475
18,GGAACGAA,0.489
19,ATGGAACA,-0.322
20,ACTGCTAC,0.00971
21,ATCGTTCG,0.373
22,AGGCTCCA,-0.369
23,CGCCAGTC,0.014
